Results taken from PubChem BioAssay AID896 (National Center for Advancing Translational Sciences (NCATS), 2007).
This is one part of the list. Records with an inconclusive call do not appear. Values without a mark were called inactive. The call rests on the fitted dose curve; in most records, active means well fitted inhibition curve with a large enough effect in the main read-out, with a control signal flat; inconclusive means small, poorly fitted or top-dose-only effect, or a change in a side signal; inactive means no such curve, though single readings can be large or run the other way.

Molecular target: Caspase-1 (Homo sapiens) (UniProt P29466)
Assay: Confirmation Concentration-Response Assay for Allosteric/Competitive Inhibitors of Caspase-1
Details: purified caspase-1, fluorogenic substrate cleavage; series mostly up to 57.5 µM; activity change, negative = inhibition: at the top concentration
Source text: NIH Molecular Libraries Screening Centers Network [MLSCN]
NIH Chemical Genomics Center [NCGC]
PI Name: Dr. James Wells,
Dr. Enrique Perez-Paya, Dr.Janice Williams, Dr. Dennis Wolan, a person
The caspases (Cysteine Aspartyl Protease) comprise a related family of 14 dimeric proteases that are critical mediators of apoptosis (programmed cell death) and inflammation. The caspases represent an important class of drug targets for stroke, ischemia, cancer and inflammatory diseases. […] One goal of this project was to identify compounds that act as allosteric inhibitors via stabilizing the procaspase form of the enzyme. […]
The biochemical assay was configured using purified caspase 1 at a high enzyme concentration to promote formation of the homodimers and thus facilitate the identification of allosteric inhibitors. […] After initiation of the assay with substrate the plates were rapidly read using an automated robotic system (Kalypsys, Inc.) to maintain consistent timing. […] Product formation was also measured after 1 hour. […]
Caspase 1 was prepared in buffer (50 mM HEPES pH 7.5, 50 mM KCl, 200 mM NaCl, 10 mM DTT, 0.1% CHAPS) at a concentration of 66.6 nM and 3 uL was dispensed to all wells using black solid Kalypsys 1536-well plates. […] The plates were then exposed using 405 nm excitation/520 nm emission filters for 4 sec and read at 20 sec intervals for 3 min. […]

Row | Structure (SMILES) | activity change, negative = inhibition
1 | Cc1nc2c(C(=O)NCc3ccc4c(c3)OCO4)c[nH]n2c(=O)c1Cc1ccccc1F | -18.4%
